Test results reported in PubChem BioAssay (NCI).
Compounds without any hit were thinned out: in the full panel of roughly 83,000, 20% have a hit.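 In brief: 96-well plates, 48 h treatment, single concentration, percent growth endpoint.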 Unmarked numbers belong to inactive results. Activity calls are given as the source filed them. How the source made its calls: active means growth percent below 10; inactive means the rest.

Columns and labels:
Assay in all cases: NCI-60 one-dose screen, 48 h (100 = growth as untreated, 0 = no growth, -100 = all killed)
Conditions in all cases: 10 µM
HT29 colon = test system: HT29 colon
SNB-75 CNS = test system: SNB-75 CNS
SNB-19 CNS = test system: SNB-19 CNS
U251 CNS = test system: U251 CNS
PC-3 prostate = test system: PC-3 prostate
SK-MEL-5 melanoma = test system: SK-MEL-5 melanoma
UACC-62 melanoma = test system: UACC-62 melanoma
LOX IMVI melanoma = test system: LOX IMVI melanoma
SK-MEL-28 melanoma = test system: SK-MEL-28 melanoma
SK-MEL-2 melanoma = test system: SK-MEL-2 melanoma

SMILES	growth (HT29 colon)	growth (SNB-75 CNS)	growth (SNB-19 CNS)	growth (U251 CNS)	growth (PC-3 prostate)	growth (SK-MEL-5 melanoma)	growth (UACC-62 melanoma)	growth (LOX IMVI melanoma)	growth (SK-MEL-28 melanoma)	growth (SK-MEL-2 melanoma)
COc1ccc(Nc2nc3ccc(NC(=O)NC4CCCCC4)cc3[nH]c2=O)cc1	106%	82.6%	100%	86.2%	94.7%	90.9%	94.6%	96.2%	93.1%	111%
C=C(C(=O)c1ccccc1)C(NC(C)(C)C)c1ccccc1 (stereo not given)	-26.1% (active)	53.6%	80.8%	4.4% (active)	5.45% (active)	-25.6% (active)	0.104% (active)	-82.2% (active)	9.1% (active)	-13.9% (active)
COC(=O)C1=NNC(=S)N(c2cc(C)[nH]n2)C(=O)C1	113%	93.9%	98%	101%	99.1%	101%	103%	95.9%	114%	100%
COc1cc(CNCCCCCCN2C(=O)c3cccc4cccc(c34)C2=O)ccc1O	26.9%	67.1%	84.3%	65.9%	51.4%	10.6%	80.5%	36.3%	18.7%	120%
COc1ccc(C(=O)/C=C/c2cc(-c3cc(OC)c(OC)c(OC)c3)n[nH]2)cc1	1.28% (active)	43.6%	47.8%	-2.19% (active)	20.5%	57.2%	52.3%	-11.6% (active)	79.4%	70.4%
Oc1[nH]c2cc(Cl)ccc2c1/C=c1/ccc2c(c1)N=C(c1cc(F)cc(F)c1)N=2	3.28% (active)	-21.5% (active)	64.5%	20.7%	13%	15.5%	36.4%	37.7%	40.1%	20.4%
O=C(Nc1nc2ccccc2s1)Nc1ccc([N+](=O)[O-])cc1Cl	55.8%	16.8%	111%	32.6%	52%	98.5%	67.1%	12.7%	68.5%	111%
Clc1cccc(-c2nc(-c3cccs3)no2)c1	106%	81.5%	104%	90.3%	103%	90.1%	89.8%	93.1%	115%	116%
COc1ccc(OC)c(/C=C/c2nc(SC)n(-c3ccc(Cl)cc3)n2)c1	90.3%	72.1%	81.4%	78.1%	38.9%	53.4%	49.5%	83.3%	85.1%	88.5%
Cc1ccc(-c2n[nH]c(=O)c3noc(-c4ccc(C)cc4)c23)cc1	6.9% (active)	-15% (active)	56%	27.7%	28%	15.9%	28.6%	44%	52%	9.04% (active)
Cc1ccc(C(=O)N2C/C(=C/c3ccc(F)cc3)C(=O)/C(=C/c3ccc(F)cc3)C2)cc1	74.1%	59.7%	97.8%	88.9%	85.2%	94.6%	86.3%	54.5%	105%	84%
COc1cc(Cc2cc(-c3ccc(Cl)cc3)n[nH]c2=O)ccc1O	110%	70.8%	86.2%	108%	105%	80.7%	96.4%	115%	122%	117%
CCN1CCC(CCOC)(CN2c3ccccc3Sc3ccc(Cl)cc32)C1 (stereo not given)	7.66% (active)	47.8%	70.8%	40.5%	35.7%	-49.1% (active)	-46.7% (active)	-5.49% (active)	58.2%	88.5%
COC(=O)C(C(C[N+](=O)[O-])c1ccccc1)=P(c1ccccc1)(c1ccccc1)c1ccccc1 (stereo not given)	67.7%	85.3%	98.4%	88.3%	85.4%	98.5%	90%	58.1%	109%	89.4%
c1ccc(CO[C@H]2CO[C@H]3[C@@H]2OC[C@H]3OCc2ccccc2)cc1	107%	111%	101%	104%	90.6%	101%	95.9%	98.4%	105%	104%
CS(=O)(=O)Nc1ccc(Nc2c3ccccc3nc3cc(N)ccc23)cc1	55.9%	38.8%	22.2%	3.29% (active)	51.3%	5.37% (active)	40.2%	23.4%	42.3%	25.1%
Oc1[nH]c2ccc(Cl)cc2c1/C=c1/ccc2c(c1)N=C(c1cc(F)cc(F)c1)N=2	22.7%	11%	77%	73.9%	62.6%	35.5%	44.8%	47.2%	65.4%	54.8%
COc1ccc(-c2cc(-c3cccc(NS(C)(=O)=O)c3)nc(N)c2C#N)cc1	8.45% (active)	-6.31% (active)	42.1%	28.5%	9.4% (active)	13.6%	39.9%	44.8%	66%	49.8%
CC(=O)n1c(-c2ccc(Cl)c(Cl)c2)cn(-c2ccc(Cl)cc2)c1=O	12.8%	-0.456% (active)	18.4%	26.6%	-31.2% (active)	9.15% (active)	18%	18.2%	7.17% (active)	80.9%
N#Cc1ncc(-c2cc(F)c(F)c(F)c2)c(NC2CCCCCC2)n1	97.6%	65.1%	90.9%	50.2%	77.1%	93%	84.8%	84.9%	94.1%	96.2%
COc1cc(NC(=O)CCSc2nc3ccc(C)cc3c(=O)n2Cc2ccccc2)cc(OC)c1OC	78.9%	-13.9% (active)	73.3%	44.3%	83%	90.6%	85%	71.6%	74%	52.6%
CN(C)CCS(=O)(=O)CCN(C)C	109%	110%	103%	104%	102%	98.7%	97.8%	105%	108%	106%
Cc1cc(C)c(CCc2cc(C)c(C)cc2C)cc1C	100%	98.3%	105%	93.9%	106%	103%	101%	91.7%	108%	109%
COc1ccc2c(c1)-c1c(c3cc(OC)ccc3n(CCN(C)C)c1=O)C2=O	-63.4% (active)	-3.22% (active)	32.4%	20.3%	21.5%	11.7%	36.9%	-67.9% (active)	41.3%	14.4%
CC1(O)CCC2CC3OC3(C)CCC3OC3(C)CCC1C2(C)C (stereo not given)	109%	117%	89.8%	96%	170%	90.3%	99.3%	102%	121%	107%
Clc1nc(Cl)c2c(ncn2C/C=C\Cn2cnc3c(Cl)nc(Cl)nc32)n1	-30.6% (active)	-28.9% (active)	-15.6% (active)	-93.6% (active)	-96.2% (active)	-91% (active)	-79% (active)	-94.2% (active)	-50.3% (active)	5.02% (active)
CC(=O)c1cc(Br)ccc1O	116%	106%	109%	108%	93.5%	104%	104%	103%	105%	106%
O=C(CCCCC[P+](c1ccccc1)(c1ccccc1)c1ccccc1)NC(COC(=O)C(Cl)Cl)(COC(=O)C(Cl)Cl)COC(=O)C(Cl)Cl	96.6%	103%	98.3%	97.1%	90.5%	92.4%	98%	102%	108%	100%
